Measured values from PubChem BioAssay (NCATS).
Records with an inconclusive call do not appear. Entries that show only a call come without a potency. Active and inactive are the calls of the source. Calls come from the whole dose curve; as a rule, active = well fitted inhibition curve with a large enough effect; inconclusive = small, poorly fitted or top-dose-only effect; inactive = flat fitted curve, though single readings scatter. Peptide text beside a SMILES is read from it.

system: CRL-7250; experiment: qHTS assay to identify novel small-molecules to repurpose for Merkel cell carcinoma treatment (AID 1296009); details: MCC and control cell lines, CellTiter-Glo viability, 72 h; series mostly up to 92 µM; note: nearly all actives have a fitted effect of over 60% in size
Source text: MCC is a rare and aggressive neuroendocrine skin cancer with limited treatment options. Approximately 80% of MCCs have the Merkel cell polyomavirus (MCPyV) DNA integrated into the host genome (virus-positive: VP-MCC) and viral oncogenes drive oncogenesis. The remaining MCCs are virus-negative (VN-MCC) and are caused by UV mutagenesis. To identify novel treatments for VP-MCC and/or VN-MCC we screened three VP-MCC cell lines (WAGA, MKL-1, MKL-2), three VN-MCC cell lines (MCC-13, MCC-26, UISO), and four immortalized, non-transformed control cell lines (HaCaT, HEK293T, CRL7250, NIH-3T3) against ~2,400 compounds in the NCGC Pharmaceutical Collection (NPC) and ~1,900 compounds in the Mechanism Interrogation PlatE (MiPE). Using cell viability as a readout (CellTiter-Glo assay) we found both overlapping and distinct drugs that can be repurposed for the treatment of VP-MCC and VN-MCC.
A high-throughput screen was conducted in 1536-well white flat bottom plates (Corning) on a Kalypsys robotic system. Cell lines WAGA, MKL-1, MKL-2, MCC-13, MCC-26, UISO, HaCaT, HEK293T, CRL7250, and NIH-3T3 were screened against 2 small molecule annotated drug libraries NPC and MIPE in dose response (8 and 11 pt. respectively) measuring cell viability after 72 hours of incubation. […] A 1,536 pintool (Kalypsys) was used to transfer 23 nL of compound in DMSO to the 1,536-well assay plates. After 72 hr incubation at 37 degree celsius, 2.5 uL of CellTiter-Glo (Promega) was dispensed into each well using a BiorapTR. Plates were incubated at room temperature for 10 min, transferred to a ViewLux (PerkinElmer) and the luminescence was recorded using an exposure time of 2 seconds. Relative luminescence units (RLUs) were normalized to in-plate controls (no cells as a positive (cytotoxicity) control, DMSO as negative control) and the normalized data was processed using NCATS in-house software.

Row | Compound | Potency | outcome
1 | COC(=O)[C@@H]1C2CC3c4[nH]c5ccccc5c4CCN3CC2CC[C@@H]1O (stereo not given in full) | inactive | –
2 | O=C1NC(=O)/C(=C/c2cccc(C(F)(F)F)c2)S1 | inactive | –
3 | O=C(NCCN1CCC2(CC1)C(=O)NCN2c1cccc(F)c1)c1ccc(F)c(F)c1 | inactive | –
4 | O=C(O)Cc1nn(Cc2nc3cc(C(F)(F)F)ccc3s2)c(=O)c2nccnc12 | inactive | –
5 | COc1cc(OC)cc(C(=O)Nc2ccc(Cl)c(-c3nc4ccc(N(C)C)cc4[nH]3)c2)c1 | inactive | –
6 | C[C@@H]1C(=O)OC[C@H]2C(C(=O)O)=C[C@@H]3CC(C)(C)C[C@]312 | inactive | –
7 | CC(CCO)CCC1C2(C)CCCC(C)(C)C2CC[C@@]1(C)O (stereo not given in full) | inactive | –
8 | CCC[C@@H]1C[C@@H](C(=O)N[C@@H]([C@H]2O[C@H](SC)[C@H](O)[C@@H](O)[C@@H]2O)[C@@H](C)O)N(C)C1 | inactive | –
9 | C[C@@H]1O[C@@H](O[C@H]2[C@H](O)[C@@H](O)[C@H](OC(=O)[C@]34CCC(C)(C)C[C@H]3C3=CCC5[C@@]6(C)CC[C@H](O[C@@H]7O[C@H](C(=O)O)[C@@H](O)[C@H](O)[C@H]7O)C(C)(C)C6CC[C@@]5(C)[C@]3(C)CC4)O[C@@H]2CO)[C@H](O)[C@H](O)[C@H]1O (stereo not given in full) | – | inactive [at 9.27 µM]
10 | CC1=C2C(=O)C=C(CO)C2[C@H]2OC(=O)[C@H](C)[C@@H]2[C@@H](OC(=O)Cc2ccc(O)cc2)C1 (stereo not given in full) | inactive | –
11 | C[C@@H]1CC[C@]2(C(=O)O[C@@H]3O[C@H](CO)[C@@H](O)[C@H](O)[C@H]3O)CC[C@]3(C)C(=CCC4[C@@]5(C)C[C@@H](O)[C@H](O)[C@](C)(C(=O)O)C5CC[C@]43C)[C@@H]2[C@]1(C)O (stereo not given in full) | inactive | –
12 | C[C@@H](CC[C@@H]1[C@@]2(C)CCCC(C)(C)C2CC[C@@]1(C)O)CC(=O)O (stereo not given in full) | inactive | –
13 | CC1CC=C2C1CC1(O)C(=O)CC2(C)C1(C)CO (stereo not given) | inactive | –
14 | COc1cc(NC(=O)c2ccc(-c3ccc(Cl)cc3)o2)cc(OC)c1 | inactive | –
15 | COc1ccc2cc([S+]([O-])Cc3ncc(C)c(OC)c3C)nc2c1 | inactive | –
16 | CC(=O)N1CCN(c2ccc(OCc3nn(C)c(C)c3-c3cccc4c(CCCOc5cccc6ccccc56)c(C(=O)O)n(Cc5cccnc5)c34)cc2)CC1 | inactive | –
17 | NC1=N[C@H]2[C@H](CS[C@H]2CCCCC(=O)O)N1 | inactive | –
18 | CC(=O)c1ccc(O[C@@H]2OC[C@@H](O)[C@H](O)[C@H]2O[C@]2(CO)O[C@H](CO)[C@@H](O)[C@@H]2O)c(O)c1 | inactive | –
19 | C[C@@H]1O[C@@H](O[C@H]2[C@H](OC(=O)[C@]34CCC(C)(C)C[C@H]3C3=CCC5[C@@]6(C)C[C@@H](O)[C@@H](O[C@@H]7O[C@H](CO)[C@@H](O)[C@H](O)[C@H]7O)[C@@](C)(CO)C6[C@H](O)C[C@@]5(C)[C@]3(C)CC4)OC[C@H](O)[C@@H]2O)[C@H](O)[C@H](O[C@@H]2OC[C@](O)(CO)[C@H]2O)[C@H]1O[C@@H]1OC[C@@H](O)[C@H](O[C@H]2O[C@H](C)[C@@H](O)[C@H](O)[C@@H]2O)[C@H]1O (stereo not given in full) | – | inactive [at 9.27 µM]
20 | Cc1cc(Cn2cnc3c2CC(C(=O)O)N(C(=O)C(c2ccccc2)c2ccccc2)C3)ccc1N(C)C (stereo not given) | inactive | –

Row | Compound | Potency | outcome
21 | CCOc1ncc(S(=O)(=O)N2CCN(CC)CC2)cc1-c1nc2c(CC)n(CCOC)nc2c(=O)[nH]1 | inactive | –
22 | CC1NC(=O)CNC(=O)C(C(C)C)NC(=O)C2CCCN2C(=O)C(C(C)C)NC(=O)C(Cc2c[nH]c3ccccc23)NC1=O (stereo not given) (cyclo(GAWVPV); configuration not given here) | inactive | –
23 | CC/C=C\CCO[C@@H]1O[C@H](CO[C@@H]2OC[C@H](O)[C@H](O)[C@H]2O)[C@@H](O)[C@H](O)[C@H]1O | inactive | –
24 | Nc1[nH]nc2nnc(-c3c(-c4ccccc4)nn4ccccc34)cc12 | inactive | –
25 | C[C@](Cc1c[nH]c2ccccc12)(NC(=O)OC1C2CC3CC(C2)CC1C3)C(=O)NC[C@H](NC(=O)CCC(=O)O)c1ccccc1 (stereo not given in full) | inactive | –
26 | CC(C)(C)C1CCN(C(=O)n2ncc(C(O)(c3ccccc3)c3ccccc3)n2)CC1 | inactive | –
27 | CC(=O)OC1C(O)C2C(C)C3=CC(=O)OC3(O)CC2C2(C)CCCC(C)(CO)C12 (stereo not given) | inactive | –
28 | C[C@@H]1O[C@@H](OC2C(CO)OC(OCC3OC(OC(=O)[C@]45CCC(C)(C)CC4C4=CCC6[C@@]7(C)CC[C@@H](O)[C@](C)(C(=O)O)C7CC[C@@]6(C)[C@]4(C)CC5)C(O)C(O)C3O)C(O)C2O)[C@H](O)[C@H](O)[C@H]1O (stereo not given in full) | – | inactive [at 9.27 µM]
29 | CC1=C(C(=O)Nc2cc3cn[nH]c3cc2F)C(c2ccc(C(F)(F)F)cc2)CC(=O)N1 (stereo not given) | inactive | –
30 | CC(=O)OCC(Cc1ccccc1)NC(=O)C(Cc1ccccc1)NC(=O)c1ccccc1 (stereo not given) | inactive | –
31 | O=C(CN1C(=O)C2(CCCC2)NC[C@H]1c1cc(F)cc(F)c1)Nc1ccc2c(c1)C[C@@]1(C2)C(=O)Nc2ncccc21 | inactive | –
32 | CC1CCC2(C(=O)OC3OC(COC4OC(CO)C(O)C(O)C4O)C(O)C(O)C3O)CCC3(C)C(=CCC4C5(C)CCC(O)C(C)(C(=O)O)C5CCC43C)C2C1(C)O (stereo not given) | – | inactive [at 9.27 µM]
33 | C[C@]12CCC(=O)C=C1[C@@H](O)C[C@@H]1[C@@H]2[C@@H](O)C[C@@]2(C)[C@H]1CC[C@]2(O)C(=O)CO | inactive | –
34 | O=c1[nH]c2ccccc2n1CCN1CCN(c2cccc(C(F)(F)F)c2)CC1 | inactive | –
35 | C[C@@H]1O[C@@H](O[C@H]2[C@H](OC(=O)[C@]34CCC(C)(C)C[C@H]3C3=CCC5[C@@]6(C)C[C@H](O)[C@H](O[C@@H]7O[C@H](CO)[C@@H](O[C@H]8OC[C@](O)(CO)[C@H]8O)[C@H](O)[C@H]7O)[C@@](C)(CO)C6[C@H](O)C[C@@]5(C)[C@]3(C)C[C@H]4O)OC[C@H](O)[C@@H]2O)[C@H](O)[C@H](O)[C@H]1O[C@@H]1OC[C@@H](O)[C@H](O[C@@H]2OC[C@](O)(CO)[C@H]2O)[C@H]1O (stereo not given in full) | – | inactive [at 9.27 µM]
36 | CC(C)CC(=O)NCCn1cc(C(=O)O)c(=O)cc1C(O)c1ccccc1 (stereo not given) | inactive | –
37 | CCOC(=O)Nc1ccc(NCc2c(C)cc(C)cc2C)cc1N | inactive | –
38 | COc1cccc(Nc2c(C(N)=O)cnc3c(C)cc(S(=O)(=O)c4cccc(C(=O)N(C)C)c4)cc23)c1 | inactive | –
39 | C[C@@H]1O[C@@H](OC[C@H]2O[C@@H](OCc3ccccc3)[C@H](O)[C@@H](O)[C@@H]2O)[C@H](O)[C@H](O)[C@H]1O | inactive | –
40 | CC(=O)OC[C@@]12[C@H](O)C[C@@H](C)[C@]3(C[C@@H](c4ccoc4)OC3=O)[C@H]1C[C@H](O)C[C@]21CO1 | inactive | –
